Test results from ChEMBL document CHEMBL3988442, “University of Dundee, Small-Polar-MMV Screening Library” (2021).
In all, about 69,000 compounds went through this assay and about 950 (1.4%) showed an effect of 50% or more. For the sample, strong results were picked, then their nearest neighbours and some compounds at random.

Test system: Mycobacterium tuberculosis
Assay: Cornell M. t heat shock assay; further: in the data most compounds retested in dose-response had high values
Assay type: functional, organism-based
Design: dose or concentration left out as unconfirmed

| SMILES | Percent Effect |
| --- | --- |
| COc1ccc(-c2cc3cccn(CC(=O)N4CCOCC4)c-3n2)cc1 | -34.2% |
| CN(C)c1nc(N)nc(CN2CCCC2c2ccsc2)n1 (configuration not stated) | 64.16% |
| O=C(CN1CCCC(c2ccn[nH]2)C1)Nc1nc2c(s1)CCCC2 (configuration not stated) | 102.5% |
| Cc1ccc(CCN2CCC(N(C)Cc3noc(C4CC4)n3)C2)cc1 (configuration not stated) | 83.22% |
| CCc1n[nH]c(C(=O)NCCn2nccc2C)c1C | 66.56% |
| Cc1cnn(C2CN(Cc3nc4cc(Cl)ccc4n3C)C2)c1 | 84.58% |
| Cc1oncc1C(=O)N1C[C@H](OCc2ccccn2)[C@H]2OCCC[C@H]21.O=C(O)C(F)(F)F | -20.31% |
| CN[C@H]1CC[C@]2(CC1)CNC(=O)c1cc(C)ccc1O2 | -8.947% |
| COCCCNC(=O)CN(C)C(=O)c1cc(C)ccc1O | 5.458% |
| Fc1cccc(Nc2nc(N3CCCC3)nc3c2CNCC3)c1 | 102.4% |
| Cc1nc(-c2ccc(F)cc2)cc(C2CCNCC2)n1 | -9.323% |
| O=C(c1nc(COc2ccc3c(c2)OCO3)no1)N1CCCC1 | 24.96% |
| CCOC(=O)CNC(=O)c1cccnc1Oc1ccc(Cl)cc1 | -21.74% |
| COCCN1C[C@@H]2CCCO[C@@H]2[C@H](N(C)Cc2ccco2)C1.O=C(O)C(F)(F)F.O=C(O)C(F)(F)F | 1.752% |
| CCn1nc(C)c(CNC(=O)c2nnc3ccc(OC)cc3n2)c1C | -6.041% |
| Cl.NC(CC1CCCCC1)c1ccccc1 (configuration not stated) | 1.9% |
| O=S(=O)(NCCNc1ccc(-n2cccc2)nn1)c1ccccc1 | 100.9% |
| Cc1ccsc1CN(Cc1cccnc1)C1CC(C)(C)NC(C)(C)C1.O=C(O)CC(O)(CC(=O)O)C(=O)O | -32.2% |
| O=C(NC1CCC1)[C@H]1C[C@@H]2CN(C(=O)Nc3ccc(F)cc3)C[C@H]1O2 | -5.328% |
| Cn1cc(CN2CCCC(O)C2)c(-c2ccccc2F)n1 (configuration not stated) | 14.46% |
| CCS(=O)(=O)N1C[C@@H](OCc2ccccn2)[C@@H]2OCCC[C@@H]21.O=C(O)C(F)(F)F | -14.72% |
| Cc1nc(CN2CCCC2c2ccsc2)nc2ccccc12 (configuration not stated) | 40.46% |
| Cc1cnccc1-c1cnn(CCNC(=O)c2ccccn2)c1C1CC1.Cl | 22.13% |

| SMILES | Percent Effect |
| --- | --- |
| CCn1ccc(NC(=O)CN2C(=O)C(C)(C)c3ccccc32)n1 | -16.77% |
| N#Cc1cccc(CN2CC[C@@H]3[C@@H]2CC(=O)N3CCN2CCCC2)c1.O=C(O)C(F)(F)F.O=C(O)C(F)(F)F | -3.152% |
| CC(=O)N1CCC2(CC1)COCCN2Cc1ccc(F)cc1.O=C(O)C(F)(F)F | -4.953% |
| O=CO.c1cc2nccc(CC3CCCN(C4CCOCC4)CC3)c2cn1 (configuration not stated) | -0.8025% |
| O=C(CCc1n[nH]c2c1CCCC2)N1C[C@@H]2CC[C@H](C1)N(CC1CC1)C2 | 90.59% |
| N#Cc1nc(COc2ccc3c(c2)OCO3)oc1NC1CCCCC1 | 5.438% |
| Cc1ccc2nc(C3CCCN3Cc3scnc3C)[nH]c2c1 (configuration not stated) | 1.494% |
| COC(=O)C1CCN(C(=O)c2nnc3ccc(C)cc3n2)CC1 | 15.86% |
| Cc1nc(CN2C(=O)C[C@@H]3[C@@H]2CCN3CC2CCOCC2)cs1.O=C(O)C(F)(F)F | -14.82% |
| Cc1ccc([C@]2(O)CC[C@H]3CN(Cc4cccc(F)c4F)C[C@H]32)nc1.O=C(O)CC(O)(CC(=O)O)C(=O)O | 2.948% |
| Clc1ccccc1-c1nc(CNCCn2cccn2)cs1 | 54.38% |
| Cl.OC1(c2ccc(F)cc2)CCN(Cc2ccccc2N2CCCC2)CC1 | 3.038% |
| CCOCC1CN(c2ccc(C)nn2)Cc2cnn(CC)c21.O=C(O)C(F)(F)F.O=C(O)C(F)(F)F (configuration not stated) | 34.67% |
| Cc1cc(NCCO)nc(-c2ccccc2O)n1 | 5.939% |
| Cl.c1nc(N2CCOCC2)sc1-c1cncn1CCCN1CCCCC1 | -3.925% |
| CN(C)Cc1ccc(C(=O)N2CCCC(COc3ccc(F)cc3)C2)o1 (configuration not stated) | 1.225% |
| Cc1ccsc1CN1CCn2c(COc3cccnc3)cnc2C1C.O=C(O)C(F)(F)F.O=C(O)C(F)(F)F (configuration not stated) | 9.479% |
| CC(C)n1c2ccccc2c2c1cc(C(=O)NCCO)n2C(=O)N(C)C | 20.51% |
| Fc1ccc(CN2CCC3(CC2)CCN(c2ncccn2)CC3)cc1.O=C(O)C(F)(F)F.O=C(O)C(F)(F)F | -1.526% |
| Cc1cnn(CCNCc2csc(-c3ccc(C(N)=O)cc3)n2)c1 | -3.906% |
| CCCC(O)CN1CC(C)(C)CN(C(=O)CCc2ccccc2)CC1=O (configuration not stated) | 10.24% |
| Cc1nc(NC(=O)C2(C)CN(C)CCO2)sc1C.Cl (configuration not stated) | -1.317% |
| Cc1csc2ncc(-c3ccnc(N4CCCC[C@@H]4CO)n3)c(=O)n12 | 73.7% |

| SMILES | Percent Effect |
| --- | --- |
| Cn1ccnc1C(NCc1ccccc1)c1ccc(F)cc1 (configuration not stated) | 113.8% |
| Br.Cc1cc(C)nc(NCCC(=O)NCCn2ccnc2C)n1 | -9.93% |
| CC(C)c1nnc2n1CC(CNCc1ccsc1)CC2 (configuration not stated) | -8.8% |
| Fc1ccc(CNCC2OCCc3cn(CC4CC4)nc32)cc1.O=C(O)C(F)(F)F.O=C(O)C(F)(F)F (configuration not stated) | 12.69% |
| O=C(O)C(F)(F)F.O=C(c1ccc[nH]1)N1CCc2onc(COc3cccnc3)c2C1 | 7.093% |
| CCNc1ncc(CN(CCN(C)C)Cc2ccc(C)s2)cn1 | 2.161% |
| COC(=O)N1CCC(Nc2cccc(F)c2C#N)CC1 | 83.06% |
| CC(C)CC(NC(=O)c1ccco1)c1nnc2ccccn12 (configuration not stated) | 66.07% |
| Cc1cnn(CC2CCCN2Cc2nc3ccccc3n2C)c1 (configuration not stated) | 101.1% |
| Cc1nnc2n1CCN(Cc1ncc(-c3ccc(Cl)cc3)o1)C2 | -15.98% |
| Cc1nc(CN2C[C@@H]3CN(C(=O)C4CC4)C[C@@H]3C2=O)cs1.O=C(O)C(F)(F)F | -7.229% |
| CCSCCNc1nc(-c2ccccn2)nc2c1c(C)nn2C | 102% |
| Cc1ncc(CNCCO)c2cc(C(=O)c3ccc(Br)cc3)oc12.Cl | 80.79% |
| Cc1nc(C)n(CC2CCCN2Cc2nc3ccccc3c(=O)[nH]2)n1 (configuration not stated) | -31.26% |
| Cc1cccc(CN2CC3(CCN(C4CCOC4)CC3)OCC2=O)n1.O=C(O)C(F)(F)F.O=C(O)C(F)(F)F (configuration not stated) | -30.47% |
| COc1cc(C(=O)NCc2ccc3c(c2)CCCN3C)cc(OC)c1Br | -0.1722% |
| CN1CC(=O)N(c2cccc(F)c2)CC12CCN(S(C)(=O)=O)C2.O=C(O)C(F)(F)F (configuration not stated) | -1.241% |
| Cc1cccc(Nc2cc(C)nc(C3CCN(C(C)C)C3)n2)n1.O=CO (configuration not stated) | -16.48% |
| Cc1cc(C)n(CC2CCCN2C(=O)c2cccnc2N(C)C)n1 (configuration not stated) | -10.54% |
| Cn1ccnc1-c1noc(NCc2ccccc2)n1 | -11.975% |
| CN(C)C(C(=O)N1CCSCC1)c1ccccc1F (configuration not stated) | 7.911% |
| CN(C)C(=O)COC[C@]12COC[C@H]1CN(C1CCCC1)C2.O=C(O)C(F)(F)F | 33.3% |
| Cl.Cl.O=C(NCc1cncc2c1CCN(C1CCOCC1)C2)c1ccno1 | 18.25% |

| SMILES | Percent Effect |
| --- | --- |
| CN(Cc1nc2ccccc2c(=O)[nH]1)C1CC(=O)N(C2CC2)C1=O (configuration not stated) | 51.11% |
| Cn1cccc1C(=O)N1CCC2(CCN2c2ncccn2)C1.O=C(O)C(F)(F)F (configuration not stated) | 8.832% |
| CS(=O)(=O)CCC(=O)Nc1cnn(-c2ccccc2Cl)c1 | -2.43% |
| COCc1nc(-c2ccnc(N3CCNCC3)n2)no1.Cl.Cl | 24.05% |
| CCN(CCn1c(=O)oc2ccccc21)CC1CCOCC1 | 86.99% |
| CNC(=O)COc1ccc(CNc2cncc(-n3cccn3)n2)cc1 | -4.201% |
| Cc1[nH]c2ccc(C#N)cc2c1CCNc1ncnc2c1CCNCC2 | 7.503% |
| Fc1ccccc1C(CNc1ccncn1)N1CCCC1 (configuration not stated) | -9.26% |
| Cc1ccc(CN(CCCN2CCOCC2)Cc2cncn2C)o1.O=C(O)CC(O)(CC(=O)O)C(=O)O | 7.314% |
| O=C(c1ccccn1)N1CCCN(Cc2nnc(C3CC3)o2)CC1 | 27.04% |
| COC[C@@H]1CCC[C@]12CN(Cc1ccco1)CCO2.O=C(O)C(F)(F)F | -13.34% |
| O=C1CN(Cc2nnc(-c3ccccc3Br)o2)CCN1 | 14.67% |
| O=c1[nH]nc(CNCc2ccc(OC34CCCN(CC3)C4)cc2)[nH]1 (configuration not stated) | -6.374% |
| Cc1ccc(C(=O)N2CCc3c(CN4CCCC4)nn(C)c3C2)cc1C.O=C(O)C(F)(F)F | -28.38% |
| COc1ccc(F)c(CN2CCC(c3cc(O)nc(C)n3)C2)c1.O=C(O)CC(O)(CC(=O)O)C(=O)O (configuration not stated) | -13.93% |
| Cc1cc(Nc2cnccn2)nc(C2CCCN(CCO)C2)n1 (configuration not stated) | 103.5% |
| CN1CCN(CC2CN(CC3CC3)Cc3nccn3C2)CC1.O=C(O)C(F)(F)F.O=C(O)C(F)(F)F.O=C(O)C(F)(F)F (configuration not stated) | -11.65% |
| NC1(c2nc(-c3ccccc3)cc(=O)[nH]2)CCCC1 | -2.897% |
| COc1cccc2[nH]c(C(=O)N3CCNCC3C(N)=O)cc12.Cl (configuration not stated) | -10.67% |
| Cc1nc(Nc2nccs2)cc(C2CCCN2C2CCOCC2)n1 (configuration not stated) | -17.35% |
| Cl.NC(CNS(=O)(=O)Cc1cccc2cccnc12)c1ccccc1 (configuration not stated) | -15.27% |
| COc1ccccc1N1CCC(CNCc2cccc(O)c2)C1 (configuration not stated) | 14.53% |
| Cc1cnn(CC(C)NCc2csc(-c3cnn(C)c3)n2)c1 (configuration not stated) | -23.56% |
